Compound activity deposited in PubChem BioAssay by several laboratories.
Compounds with a hit are over-represented: about 1.2% of the library has one in this group of screens.
NPR1 activator = GC-A (human) enzyme activation. HEK293 GC-A cells, cGMP TR-FRET, EC30 ANP; 0% at EC30 ANP, 100% saturating ANP. activation, % at 10 µM. actives 0.14% (n = 370,000); in the data active = activation above about 40%
PLC-beta3 inh = PLC-beta3 (human) inhibition, primary screen | Q01970 | Purified PLC-beta3, fluorogenic substrate, fluorescence | inhibition, % at 12.2 µM | actives 0.18% (n = 370,000) | AID 720704;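 also: 0% = median of compound wells on plate and 100% = full blocker control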
NPR2 activator = GC-B (human) receptor activation; P20594; AID 1920062; activation, % at 10 µM; HEK293-GC-B cells, CNP EC30, cGMP TR-FRET; 0% at EC30 CNP, 100% saturating CNP; actives 0.11% (n = 370,000);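 active = activation at 10 µM reaching about 35% in either raw or pattern-adjusted values, limit read from the data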
PLCg1 inh = blocks human PLC-gamma1 enzyme activity; AID 720700; inhibition, % at 12.2 µM; purified PLC-gamma1, fluorogenic substrate, fluorescence; actives 0.84% (n = 370,000); P19174; in the data active = inhibition above about 9.5%
Target sequence (P19174 whole entry, looked up): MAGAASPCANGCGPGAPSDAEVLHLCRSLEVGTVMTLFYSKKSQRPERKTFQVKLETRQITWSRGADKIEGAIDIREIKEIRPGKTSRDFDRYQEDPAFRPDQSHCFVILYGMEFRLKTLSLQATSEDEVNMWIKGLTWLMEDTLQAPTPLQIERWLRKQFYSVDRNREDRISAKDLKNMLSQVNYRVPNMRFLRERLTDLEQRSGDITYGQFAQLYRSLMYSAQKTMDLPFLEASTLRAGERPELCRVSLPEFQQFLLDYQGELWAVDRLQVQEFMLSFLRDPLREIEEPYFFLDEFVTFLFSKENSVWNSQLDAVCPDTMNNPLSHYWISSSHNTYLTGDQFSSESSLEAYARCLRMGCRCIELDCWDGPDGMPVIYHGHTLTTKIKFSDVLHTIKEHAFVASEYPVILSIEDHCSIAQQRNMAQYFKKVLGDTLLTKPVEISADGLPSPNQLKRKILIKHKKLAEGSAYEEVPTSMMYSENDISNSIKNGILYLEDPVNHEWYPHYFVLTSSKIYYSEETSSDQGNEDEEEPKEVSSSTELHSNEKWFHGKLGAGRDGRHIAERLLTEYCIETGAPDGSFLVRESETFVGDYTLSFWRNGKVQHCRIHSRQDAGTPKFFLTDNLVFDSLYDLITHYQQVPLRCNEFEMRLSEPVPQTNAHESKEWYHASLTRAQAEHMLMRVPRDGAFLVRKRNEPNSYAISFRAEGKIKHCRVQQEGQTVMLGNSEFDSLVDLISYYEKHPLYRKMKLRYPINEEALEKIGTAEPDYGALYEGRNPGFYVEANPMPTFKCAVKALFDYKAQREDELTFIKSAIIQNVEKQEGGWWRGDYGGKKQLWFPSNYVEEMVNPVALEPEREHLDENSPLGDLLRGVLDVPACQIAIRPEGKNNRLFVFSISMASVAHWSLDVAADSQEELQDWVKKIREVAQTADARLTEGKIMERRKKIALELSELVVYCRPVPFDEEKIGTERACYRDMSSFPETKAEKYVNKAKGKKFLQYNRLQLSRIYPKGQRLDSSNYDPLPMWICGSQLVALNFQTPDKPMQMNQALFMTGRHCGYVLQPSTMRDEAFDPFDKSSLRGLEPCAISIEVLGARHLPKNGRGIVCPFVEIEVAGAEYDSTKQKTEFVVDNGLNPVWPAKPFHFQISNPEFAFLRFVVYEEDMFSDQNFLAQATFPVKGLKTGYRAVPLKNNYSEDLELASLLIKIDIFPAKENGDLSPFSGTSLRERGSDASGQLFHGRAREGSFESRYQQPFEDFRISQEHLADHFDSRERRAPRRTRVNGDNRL
PLCg1 ctr = inhibits human PLC-gamma1 in PLC-beta3 counter-screen; shares compounds with PLCg1 inh; purified PLC-gamma1, fluorogenic substrate, fluorescence; inhibition, % at 12.3 µM; actives 3.1% (n = 3,300); AID 743258; in the data active = inhibition above about 9.5%
PLCbeta3 conf = human PLC-beta3 inhibition, confirmation; actives 1% (n = 3,300); inhibition, % at 12.3 µM; purified PLC-beta3, fluorogenic substrate fluorescence; shares compounds with PLCg1 inh
Active calls of the source: *. Rule as the data show it, unless noted: active = inhibition above about 11%; inactive = the rest.

Results for CCN1C(=O)C(CC(=O)Nc2ccc(OC)cc2)N(CCc2ccc(OC)cc2)C1=S (stereo not drawn) ?
NPR1 activator: -1; PLC-beta3 inh: 14*; NPR2 activator: 3; PLCg1 inh: 6; PLCg1 ctr: -7; PLCbeta3 conf: -1

Results for N/C(CSc1ncccc1C(F)(F)F)=N\O ?
NPR1 activator: 4; PLC-beta3 inh: -2; NPR2 activator: 0; PLCg1 inh: 9.8*; PLCg1 ctr: 1; PLCbeta3 conf: 4

What do the screens show for `COc1ccc(C(=O)O/N=C(\N)Cc2ccc([N+](=O)[O-])cc2)c(OC)c1`?
NPR1 activator: 8; PLC-beta3 inh: -9; NPR2 activator: 4; PLCg1 inh: 10*; PLCg1 ctr: -51; PLCbeta3 conf: -46

Results for N#CCNC(=O)C1c2ccccc2Oc2ccccc21 ?
NPR1 activator: 2; PLC-beta3 inh: 0; NPR2 activator: 7; PLCg1 inh: 13*; PLCg1 ctr: -3; PLCbeta3 conf: 1

How did COc1ccc(CN(C)CCc2ccccn2)c(OC)c1OC do in these assays?
NPR1 activator: -8; PLC-beta3 inh: 6; NPR2 activator: 2; PLCg1 inh: 5

Results for COC(=O)c1ccc(/C=N/NC(=O)CC(=O)NCC(C)C)cc1 ?
NPR1 activator: 2; PLC-beta3 inh: 4; NPR2 activator: -3; PLCg1 inh: 3

What do the screens show for `CC(C)(C)C(=O)CSc1nccc(=O)[nH]1`?
NPR1 activator: 3; PLC-beta3 inh: -19; NPR2 activator: 0; PLCg1 inh: 10*; PLCg1 ctr: -2; PLCbeta3 conf: -3

Results for Cc1ccc(C(C)C)c(OCC(O)CN2CC(C)OC(C)C2)c1 (stereo not drawn) ?
NPR1 activator: 1; PLC-beta3 inh: -1; NPR2 activator: -5; PLCg1 inh: 15*; PLCg1 ctr: 0; PLCbeta3 conf: -3

What do the screens show for `COc1ccc(C(=O)N2CCN(C3CCC(c4ccccc4)CC3)CC2)cc1OC` (stereo not drawn)?
NPR1 activator: 0; PLC-beta3 inh: 5; NPR2 activator: -1; PLCg1 inh: 15*; PLCg1 ctr: -12; PLCbeta3 conf: -2

Results for Cc1ccc(CN(C)C(=O)CN2C(=O)NC(c3ccccc3)(c3ccccc3)C2=O)c(C)c1 ?
NPR1 activator: -1; PLC-beta3 inh: -1; NPR2 activator: -7; PLCg1 inh: 11*; PLCg1 ctr: 3; PLCbeta3 conf: -5

What do the screens show for `CN(C(=O)COC(=O)c1ccc2ccccc2n1)C1CCCCC1`?
NPR1 activator: -1; PLC-beta3 inh: 4; NPR2 activator: -2; PLCg1 inh: 10*; PLCg1 ctr: -5; PLCbeta3 conf: -1

Results for CCOC(=O)c1c(C)[nH]c(C)c1S(=O)(=O)NCCc1sccc1C ?
NPR1 activator: -5; PLC-beta3 inh: -4; NPR2 activator: 4; PLCg1 inh: 9.9*; PLCg1 ctr: -1; PLCbeta3 conf: -2

What do the screens show for `Cc1cnc(C(=O)OCC(=O)Nc2ccc(Cl)cc2)cn1`?
NPR1 activator: 3; PLC-beta3 inh: 5; NPR2 activator: -5; PLCg1 inh: 12*; PLCg1 ctr: -8; PLCbeta3 conf: -4

What do the screens show for `COc1ccc(/C=N/Nc2nnc(Cc3ccc(OC)c(OC)c3)c(=O)[nH]2)cc1`?
NPR1 activator: 2; PLC-beta3 inh: 9; NPR2 activator: -1; PLCg1 inh: 14*; PLCg1 ctr: -1; PLCbeta3 conf: -4

Results for CNC(=O)C1Cc2c(-c3cccc(F)c3)ccnc2O1 (stereo not drawn) ?
NPR1 activator: 2; PLC-beta3 inh: 4; NPR2 activator: 6; PLCg1 inh: 16*; PLCg1 ctr: -4; PLCbeta3 conf: 1

Results for CCOC(=O)CNc1ncc([N+](=O)[O-])cc1C#N ?
NPR1 activator: 2; PLC-beta3 inh: 1; NPR2 activator: -4; PLCg1 inh: 5

Results for O=C(OCC(=O)C12CC3CC(CC(C3)C1)C2)c1cnccn1 ?
NPR1 activator: 3; PLC-beta3 inh: 3; NPR2 activator: -5; PLCg1 inh: 12*; PLCg1 ctr: 1; PLCbeta3 conf: 1

What do the screens show for `O=C(Nc1nnc(C2CC2)s1)c1cc(-c2ccccc2)nn1-c1ccccc1`?
NPR1 activator: -2; PLC-beta3 inh: -2; NPR2 activator: -6; PLCg1 inh: 2

How did COc1ccc(CNC(=O)C(C)N2C(=O)COc3ccc(C)cc32)c(OC)c1 (stereo not drawn) do in these assays?
NPR1 activator: -4; PLC-beta3 inh: -6; NPR2 activator: -4; PLCg1 inh: 4

Results for O=c1c2ccccc2nc2n1CCc1c-2[nH]c2ccccc12 ?
NPR1 activator: 17; PLC-beta3 inh: -40; NPR2 activator: 16; PLCg1 inh: -25

Results for Cc1ccc(NC(=S)NC2CC3CCC(C2)N3Cc2ccco2)cc1C (stereo not drawn) ?
NPR1 activator: 2; PLC-beta3 inh: 6; NPR2 activator: 4; PLCg1 inh: 13*; PLCg1 ctr: -5; PLCbeta3 conf: -2

What do the screens show for `COc1ccc(-c2c(C)c3cc(O)ccc3oc2=O)cc1OC`?
NPR1 activator: 7; PLC-beta3 inh: -105; NPR2 activator: 3; PLCg1 inh: -65

Results for COC(=O)CN1CC(=O)N(c2ccccc2)C1=S ?
NPR1 activator: -1; PLC-beta3 inh: -3; NPR2 activator: 5; PLCg1 inh: 10*; PLCg1 ctr: 0; PLCbeta3 conf: -5

Results for CC(=O)NC[C@H]1O[C@@H](n2ccc(N)nc2=O)[C@H](O)[C@@H]1O ?
NPR1 activator: 2; PLC-beta3 inh: 9; NPR2 activator: -6; PLCg1 inh: 10*; PLCg1 ctr: -4; PLCbeta3 conf: 1

Results for C#CCOCCOCCOCCNc1nc(N2CCN(C(=O)[C@H](CCCCN)n3cc(CN)nn3)CC2)nc(N2CCN(C(=O)[C@H](CCCCN)n3cc([C@@H](N)[C@H](C)CC)nn3)CC2)n1 ?
NPR1 activator: 6; PLC-beta3 inh: 2; NPR2 activator: 1; PLCg1 inh: 3

How did O=C(NCc1ccc2c(c1)OCO2)c1cccs1 do in these assays?
NPR1 activator: 2; PLC-beta3 inh: 6; NPR2 activator: 6; PLCg1 inh: 1

Results for COc1ccc(Cc2nnc(N/N=C/c3ccc(N(C)C)cc3)[nH]c2=O)cc1OC ?
NPR1 activator: -3; PLC-beta3 inh: -11; NPR2 activator: -2; PLCg1 inh: 2

Results for CCc1cccc(NS(=O)(=O)c2c(C)n[nH]c2C)c1 ?
NPR1 activator: 0; PLC-beta3 inh: 4; NPR2 activator: 4; PLCg1 inh: 9.8*; PLCg1 ctr: -4; PLCbeta3 conf: -2

What do the screens show for `CN1CCN(CCC2Oc3cc([N+](=O)[O-])ccc3NC2=O)CC1` (stereo not drawn)?
NPR1 activator: -3; PLC-beta3 inh: -2; NPR2 activator: -3; PLCg1 inh: 3
